Source: PubChem BioAssay (National Center for Advancing Translational Sciences (NCATS))
Only some compounds are listed: those with a hit (about 8.9% of all), similar ones and a draw of the others.
IMPase Li inh: qHTS Assay for Identifying the Cell-Membrane Permeable IMPase Inhibitors: Potentiation with Lithium; AID 1457, 2008; CHO-M1 cells, IP1 TR-FRET (IP-One), carbachol + lithium; Potency, µM (highest dose often 59.4 µM), for inactives: at the top dose activity, negative = IMPase inhibition, usual class: inhibitors; 210,000 tested, 0.35% active;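 note: IP1 builds up when IMPase is blocked and the TR-FRET signal falls; potency is the fitted concentration of half-maximal effect; plate controls were basal vehicle for no effect and high inhibitor control for full effect; nearly all actives have a fitted effect of over 50% in size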
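Readout is a homogeneous TR-FRET IP1 immunoassay (Ex 320, Em 665 and 620), where raised cytosolic IP1 lowers signal. Cells were CHO-M1 treated 30 min at 37C with test compounds plus a little lithium; AC50 values came from Hill-equation fitting.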
12-hLO inh: qHTS Assay for Inhibitors of 12-hLO (12-human lipoxygenase) | 150,000 tested, 0.12% active | AID 1452, 2008 | purified 12-hLO, xylenol orange hydroperoxide absorbance | Potency, µM (top dose mostly 57.1 µM), without a hit: at the highest dose activity change, negative = inhibition, hits mostly inhibitors; note: potency is the fitted concentration of half-maximal effect; nearly all actives have a fitted effect of over 55% in size
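150 nM 12hLO, 25 mM Hepes pH 7.0 + 0.01% Triton X-100; cpd preinc 15 min RT; 40 uM arachidonic acid, 30 min RT; Fe-XO 30 min; A573/A405 ratio as read-out.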
IMPase cell inh: qHTS Assay for Identifying the Cell-Membrane Permeable IMPase Inhibitors; CHO-M1 cells, IP1 accumulation, HTRF TR-FRET ratio; 120,000 tested, under 10 active; Inositol monophosphatase 1 (Rattus norvegicus), P97697; inhibition (IP1 accumulation), % at 46.1 µM; active = well fitted curve in the direction sought with a large enough effect in the signal ratio, not every such curve was filed as active; inconclusive = small, poorly fitted or top-dose-only effect, or a change in a side signal; inactive = no such curve, though single readings can be large or run the other way; the % refers to the signal ratio;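 note: cells stimulated with carbachol in lithium chloride buffer; plate controls were DMSO basal wells for no effect and reference inhibitor wells for full effect; higher means more IMPase inhibition seen as more IP1 and lower FRET ratio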
Target sequence (P97697 whole entry, looked up): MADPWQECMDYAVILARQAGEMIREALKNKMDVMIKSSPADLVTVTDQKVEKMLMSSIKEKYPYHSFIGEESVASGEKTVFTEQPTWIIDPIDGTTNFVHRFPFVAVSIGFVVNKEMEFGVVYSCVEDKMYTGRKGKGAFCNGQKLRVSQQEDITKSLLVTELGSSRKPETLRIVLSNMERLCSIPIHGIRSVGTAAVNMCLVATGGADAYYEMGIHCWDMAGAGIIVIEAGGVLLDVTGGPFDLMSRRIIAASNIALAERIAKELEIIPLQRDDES
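In this qHTS, compounds (final up to 46 uM) act on CHO-M1 cells that are then activated through the M1 receptor with carbachol, in pH 7.4 buffer containing 50 mM LiCl, for 30 min. IP1 accumulation is quantified by the IP-One immunoassay.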
HPGD inh: qHTS Assay for Inhibitors of HPGD (15-Hydroxyprostaglandin Dehydrogenase). 150,000 tested, 4.3% active. AID 894, 2007. purified HPGD, NADH fluorescence kinetic, PGE2 substrate. Potency, µM, for inactives: at the top dose activity change, negative = inhibition, most hits filed as inhibitors; active = well fitted inhibition curve with a large enough effect, not every such curve was filed as active; inconclusive = small, poorly fitted or top-dose-only effect, or another doubt; inactive = no such curve, though single readings can be large or run the other way; note: potency is the fitted concentration of half-maximal effect
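NADH formation kinetics: reaction with 30 uM PGE2 and 1 mM NAD+ (final), 20 nM enzyme, Tris-HCl pH 8 with Tween 20, after 15 min compound preincubation at room temperature. Fluorescence change, last versus first of five reads.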
ALDH1A1 inh: qHTS Assay for Inhibitors of Aldehyde Dehydrogenase 1 (ALDH1A1) | Aldehyde dehydrogenase 1A1 (Homo sapiens), P00352 | Purified ALDH1A1, NADH fluorescence, propionaldehyde substrate | Potency, µM (highest dose often 75.3 µM), inactives show top-dose activity, negative = inhibition, hits mostly inhibitors | 220,000 tested, 7.3% active; active = well fitted inhibition curve with a large enough effect, not every such curve was filed as active; inconclusive = small, poorly fitted or top-dose-only effect, or another doubt; inactive = no such curve, though single readings can be large or run the other way;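 note: potency is the fitted concentration of half-maximal effect; plate controls were no enzyme wells and a reference inhibitor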
NPSR antag: qHTS Assay for Antagonists of the Neuropeptide S Receptor: cAMP Signal Transduction | AID 1461, 2008 | Potency, µM (top dose mostly 38.3 µM), for inactives: at the highest dose activity change, negative = inhibition, hits mostly inhibitors | 220,000 tested, 1% active | CHO-NPSR cells, cAMP TR-FRET, antagonist mode | Q6W5P4; note: potency is the fitted concentration of half-maximal effect; nearly all actives have a fitted effect of over 50% in size
Target sequence (Q6W5P4 whole entry, looked up): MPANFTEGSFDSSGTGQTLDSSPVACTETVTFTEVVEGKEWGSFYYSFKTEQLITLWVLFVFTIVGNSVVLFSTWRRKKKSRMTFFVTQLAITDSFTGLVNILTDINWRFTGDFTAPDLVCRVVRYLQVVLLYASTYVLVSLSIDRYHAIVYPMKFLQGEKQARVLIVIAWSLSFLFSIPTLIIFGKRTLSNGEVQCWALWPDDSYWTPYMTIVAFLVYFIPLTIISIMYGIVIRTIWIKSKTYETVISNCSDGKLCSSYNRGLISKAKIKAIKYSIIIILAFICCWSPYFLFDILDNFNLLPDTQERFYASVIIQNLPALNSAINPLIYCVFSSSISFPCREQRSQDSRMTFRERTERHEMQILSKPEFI
* hit, by the source's call; ? = inconclusive; · = no result shown; [ ] = remark or other dose. Unless noted, calls come from the whole dose curve; as a rule, active = well fitted curve in the direction sought with a large enough effect; inconclusive = small, poorly fitted or top-dose-only effect, or another doubt; inactive = no such curve, though single readings can be large; an effect the other way counts as inactive or inconclusive. Unless noted, % is set by controls: 0 for no effect and ±100 for the full control effect.

SMILES	IMPase Li inh	12-hLO inh	IMPase cell inh	HPGD inh	ALDH1A1 inh	NPSR antag
Cc1cccc2cc(CN(Cc3ccco3)C(c3nnnn3CCc3ccccc3)C(C)C)c(=O)[nH]c12 (stereo unspecified)	12%[38.3 µM]	-27%	7	?	32µM*	13µM*
CC(CCc1ccccc1)NC(=O)CN1CCN(c2ccc(O)cc2)CC1 (stereo unspecified)	4%	·	·	·	8.9µM*	-7%
Cc1cc(-n2c(C)cc(C(=S)N3CCOCC3)c2C)ccc1Br	13%	-13%	·	10µM*	11µM*	-45%
CCN(CC(=O)Nc1ccc(C)c(F)c1)CC(=O)NC(C)C	6%	·	·	·	3.2µM*	8%
COc1ccc(OC)c(C2CC(=O)N3CN(c4cccc(Cl)c4C)CSC3=C2C#N)c1 (stereo unspecified)	-13%[38.3 µM]	?	-6	7.9µM*	3.2µM*	-11%[46.1 µM]
Cc1ccn2cc(CNC(=O)c3ccc(Br)o3)nc2c1	10%[38.3 µM]	-3%	0	16µM*	1%	-4%[46.1 µM]
Cc1cccc(NC(=O)CN2CCSc3ccccc32)c1	15%	·	·	·	?	-27%
CCC(C)NC(=O)c1ccc2c(SCC(=O)O)c3c(nc2c1)CCCC3 (stereo unspecified)	-12%	2%	·	22µM*	?	-5%
CCOc1ccc(NC2=C(OC)C(=O)c3ccccc3C2=O)cc1	46%	-15%	·	20µM*	3.2µM*	-30%
CC(=O)CC(C)(C)Nc1nc2cc([N+](=O)[O-])ccc2o1	·	·	·	·	·	-3%
Cc1ccc(S(=O)(=O)C2(C(=O)Nc3nccs3)CC2)cc1	22%[38.3 µM]	-4%	0	-13%	-8%	4%[46.1 µM]
COc1ccc(CN(CCC#N)C(=S)NC(=O)c2ccccc2)cc1	-14%[38.3 µM]	-1%	-16	-13%	25µM*	-9%[46.1 µM]
COCCn1nnnc1C(c1cccs1)N1CCN(c2ccccc2)CC1 (stereo unspecified)	-1%[38.3 µM]	-8%	2	-4%	6%	0%[46.1 µM]
O=C(CCCNS(=O)(=O)c1cccc2nsnc12)NCc1ccccc1	·	-4%	6	·	5µM*	-24%[46.1 µM]
O=C(COC(=O)CCN1C(=O)c2ccccc2C1=O)Nc1ccc(S(=O)(=O)N2CCCC2)cc1	9%[38.3 µM]	6%	16	-14%	5µM*	-10%[46.1 µM]
Cc1ccc(N/C(C(Cl)=C(Cl)Cl)=C(/Cl)[N+](=O)[O-])c(C)c1	4%	-4%	·	-24%	3.5µM*	-12%
O=C(c1ccccc1)c1ccc(N2CCCC2)cc1	11%[38.3 µM]	-10%	1	14µM*	?	-24%[46.1 µM]
Cc1csc(N(C(=O)c2cccc(S(=O)(=O)N3CCCC3)c2)c2ccccc2)n1	7%[38.3 µM]	-7%	5	-16%	-15%	-20%[46.1 µM]
CCC/C=C(\CCC)C(NS(=O)(=O)c1ccc(C(F)(F)F)cc1)c1ccc(-c2ccccc2)cc1 (stereo unspecified)	-4%	3%	·	-15%	22µM*	·
C/C(=C\c1ccccc1)CN1CCN(Cc2ccc(C)o2)C(CCO)C1 (stereo unspecified)	12%	·	·	·	15%	5%
Cc1ccc(/C=N/n2c(COc3ccccc3)n[nH]c2=S)o1	2%	·	·	·	11%	-26%
Cc1ccc(OCC(=O)N/N=C\c2ccc(O)cc2)c([N+](=O)[O-])c1	-5%	·	·	·	-5%	3%
COc1ccc(-c2oc3c(CC=C(C)C)c(O[C@H]4OC(CO)C(O)C(O)C4O)cc(O)c3c(=O)c2O[C@@H]2OC(C)C(O)C(O)C2O)cc1 (stereo partly specified)	·	-4%	·	-7%	5%	·
CCc1cc(C=NC2CCCCC2)c(O)s1	33%[38.3 µM]	?	1	4.5µM*	?	15%[46.1 µM]
O=C(O)C1C2C=CC(CC2)C1C(=O)O (stereo unspecified)	-2%[38.3 µM]	7%	11	-3%	7%	3%[46.1 µM]
SMILES	IMPase Li inh	12-hLO inh	IMPase cell inh	HPGD inh	ALDH1A1 inh	NPSR antag
CCOc1ccc(-c2[nH]nc3c2C(c2ccc(O)cc2)C(C#N)=C(N)O3)cc1 (stereo unspecified)	51%[38.3 µM]	?	4	-29%	18µM*	-27%[46.1 µM]
CN1CCN(Cc2nc3ccccc3c(=O)n2CC#N)CC1	11%	·	·	·	2%	4%
CCOC(=O)c1cc2sccc2n1CC(=O)N1CCCc2ccccc21	18%[38.3 µM]	-8%	6	-22%	-4%	?
Cc1ccc(-c2onc3ccc(Cl)cc23)cc1	8%	-3%	·	-5%	-1%	13%
COc1cc(OC)cc(C(=O)NCC(=O)OCC(=O)N2CCc3ccccc32)c1	12%	·	·	·	2%	2%
CSc1nnc(NC(=O)c2ccc(C)c(S(=O)(=O)N3CCOCC3)c2)s1	8%[38.3 µM]	1%	3	20µM*	?	-16%[46.1 µM]
COc1ccc(C(=O)NC(=S)Nc2nc(C)cc(C)n2)cc1Br	·	·	·	·	·	-6%
O=C(Nc1ccc2[nH]c(=S)sc2c1)Nc1ccccc1F	·	·	·	·	1µM*	23%
Cc1c(NC(=O)c2cc3c(s2)-c2ccccc2OC3)cccc1[N+](=O)[O-]	2%	1%	3	?	14µM*	-17%
CCCCn1c(O)c(N=NC(=O)c2ccccc2NS(=O)(=O)c2cccs2)c2ccccc21	14%	-2%	·	-13%	11µM*	-18%
O=[N+]([O-])c1cccc(S(=O)(=O)Nc2nc3ccccc3nc2Nc2cccc(S(=O)(=O)N3CCCCC3)c2)c1	21%	4%	-5	-13%	-4%	6.3µM*
CC1C/C(=N/N=C2/NC(=O)CS2)CC(C)(C)C1 (stereo unspecified)	-11%[38.3 µM]	8%	7	-2%	?	0%[46.1 µM]
CCOC(=O)CC(NC(=O)c1cc2cc(Cl)cc(Cl)c2oc1=O)c1cccc([N+](=O)[O-])c1 (stereo unspecified)	5%	-2%	-3	-13%	-3%	-5%
CN(C)c1ccc(/C=N/NC(=S)NCc2ccco2)cc1	3%	-6%	·	?	?	-30%
O=C(O)/C=C\C(=O)Nc1cccc(NC(=O)c2ccccc2)c1	-2%	·	·	·	?	4%
S=C(NCc1ccc(Cl)cc1)Nc1ccccc1	-10%	?	·	18µM*	-6%	-52%
CCOC(=O)Cn1nnnc1C(C(C)C)N(Cc1cc2c(C)cc(C)cc2[nH]c1=O)C1CCCC1 (stereo unspecified)	15%	-1%	-12	-24%	3.5µM*	?
O=c1c(F)cn(C2CCCO2)c(=O)n1Cc1ccc(Cl)cc1 (stereo unspecified)	5%	·	·	·	-6%	-20%
COc1ccc(CNC(=O)CSc2nnc(C)n2-c2ccc(F)cc2)cc1	-8%	-6%	·	-3%	3%	8%
Cc1ccc(Nc2c(C(C)C)c(C)c(C#N)c3nc4ccccc4n23)cc1	·	·	-1	·	·	·
O=C(CN1CCCC1)NCC12CC3CC(CC(C3)C1)C2	5%[38.3 µM]	7%	-10	-8%	?	-2%[46.1 µM]
CCOC(=O)CNC(=S)N(Cc1ccccc1)Cc1ccccc1F	3%	·	·	·	?	-37%
Cc1cc([N+](=O)[O-])nn1CC(=O)Nc1cccc2nonc12	4%	·	·	·	?	-3%
